Sfp PPTase inh = qHTS Assay for Inhibitors of Bacillus subtilis Sfp phosphopantetheinyl transferase (PPTase); 4'-phosphopantetheinyl transferase ffp (Bacillus subtilis), Q9F4F7; Biochemical Sfp PPTase activity, qHTS; Potency, µM, inactives show largest response in the series, negative = inhibition, usual class: inhibitors; 3.5% of 310,000 active;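 further: the enzyme is Sfp with the accession as filed and its product quenches rhodamine fluorescence; 0% = enzyme reaction without inhibitor and -100% = no enzyme wells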
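Buffer: 50 mM Hepes-Na pH 7.6, 10 mM MgCl2, 0.01% Nonidet P-40, 0.01% BSA. Enzyme 15 nM, pre-exposed to compound 15 min; substrates then added and fluorescence change tracked over 30 min.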
PLK1 PBD block = qHTS for Inhibitors of PLK1-PDB (polo-like kinase 1 - polo-box domain): Primary Screen | Serine/threonine-protein kinase PLK1 (Homo sapiens), P53350 | Plk1 PBD binding of FITC phosphopeptide, fluorescence polarization | Potency, µM, without a hit: max response, negative = inhibition, actives largely listed as inhibitors | 2.8% of 360,000 active; further: series mostly up to about 57 µM; on the % scale 0 is the no-effect control and ±100 the full control effect; nearly all actives have a fitted effect of over 65% in size
BAZ2B inh = qHTS Assay for Inhibitors of BAZ2B; AID 504333, 2011; Potency, µM (highest dose often 114 µM), inactives show top-dose activity change, negative = inhibition, most hits filed as inhibitors; 4.4% of 360,000 active; Bromodomain adjacent to zinc finger domain protein 2B (Homo sapiens), Q9UIF8; AlphaScreen BAZ2B-H3K14Ac peptide displacement; further: on the % scale 0 is the no-effect control and ±100 the full control effect; nearly all actives have a fitted effect of over 60% in size
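AlphaScreen displacement: compounds (up to 110uM) incubated 30 min at room temperature with a preformed 50 nM BAZ2B/50 nM biotinylated H3K14Ac peptide complex in PBS pH 7.4 with Tween-20. Donor and acceptor beads at 10 ug/mL final added, 20 min light-protected before reading.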
HP1b binding inh = HTS for Inhibitors of HP1-beta Chromodomain Interactions with Methylated Histone Tails; AID 540317, 2011; Potency, µM (highest dose often 114 µM), inactives show top-dose activity change, negative = inhibition, actives largely listed as inhibitors; 0.56% of 390,000 active; AlphaScreen HP1-beta / biotin-H3K9me3 peptide binding; further: nearly all actives have a fitted effect of over 70% in size
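AlphaScreen: HP1-beta (50 nM) preformed 30 min with biotin-H3(1-18)K9me3 peptide (50 nM) in PBS pH 7.4, 0.01% Tween-20. Compound added for 30 min at RT, then streptavidin donor/nickel chelate acceptor beads (10 ug/mL) for 30 min.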
G9a block = qHTS Assay for Inhibitors of Histone Lysine Methyltransferase G9a; Histone-lysine N-methyltransferase EHMT2 (Homo sapiens), Q96KQ7; G9a H3K9 monomethylation, AlphaScreen, 2 h; Potency, µM (titrated, usually from 102 µM), for the others: at the top dose activity, negative = inhibition, actives largely listed as inhibitors; 8.8% of 350,000 active; further: on the % scale 0 is the no-effect control and ±100 the full control effect; nearly all actives have a fitted effect of over 75% in size
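Compounds were preincubated with 20 nM G9a for 15 min, after which biotinylated H3K9 peptide (500 nM) and SAM (20 uM) started a 2 h room-temperature reaction. Monomethylated product was quantified by antibody-based AlphaScreen chemiluminescence.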
JMJD2A Tudor = qHTS Assay for Inhibitors of JMJD2A-Tudor Domain | Potency, µM (top dose mostly 114 µM), for inactives: at the highest dose activity change, negative = inhibition, usual class: inhibitors | AlphaScreen JMJD2A-Tudor / H3K4me3 peptide binding | Lysine-specific demethylase 4A (Homo sapiens), O75164 | AID 504339, 2011 | 4.4% of 390,000 active; further: on the % scale 0 is the no-effect control and ±100 the full control effect; nearly all actives have a fitted effect of over 50% in size
An asterisk follows results filed as active; ? = inconclusive; / = not tested or not shown; [ ] = remark or other dose. Only some compounds are listed: those with a hit (about 12% of all), similar ones and a draw of the others. The call rests on the fitted dose curve; in most records, active means well fitted curve in the direction sought with a large enough effect; inconclusive means small, poorly fitted or top-dose-only effect, or another doubt; inactive means no such curve, though single readings can be large; an effect the other way counts as inactive or inconclusive. Potency means the concentration at half of the fitted maximal effect.

SMILES	Sfp PPTase inh	PLK1 PBD block	BAZ2B inh	HP1b binding inh	G9a block	JMJD2A Tudor
Cn1/c(=N/N=C/c2ccccn2)sc2ccccc21	-25%	-28%	?	?	?	89µM*
COC(=O)c1cn(C(=O)c2ccc(OC)cc2)c2ccccc12	-2%	-7%	-5%	85%	101%	55%
Cc1sc(NC(=O)c2ccco2)nc1-c1ccccc1	-1%	-7%	-9%	25%	9%[12.7 µM]	-16%
COc1ccc(N2Cc3cccc(C(=O)N4CCN(C(=O)c5ccco5)CC4)c3C2=O)cc1	?	?	50µM*	?	45µM*	50µM*
COc1ccc(C2(N3CCN(c4cccc(C)c4C)CC3)C(=O)c3ccccc3C2=O)cc1	/	/	-16%	-12%	-34%[59 µM]	-21%
Cc1ccc(-c2ccc(=O)n(CC(=O)NCCc3ccc(Cl)cc3)n2)cc1	/	/	2%	3%	-7%[59 µM]	89µM*
CCOC(=O)C1=C(O)C(=O)N(c2ccc(S(N)(=O)=O)cc2)C1c1ccc(Cl)cc1 (stereo not given)	-6%	-12%	?	6%	7%[0.501 µM]	-27%
S=c1[nH]nc(-c2cccc(Br)c2)o1	11%	-20%	-8%	10%	1.8µM*	?
O=C(O)/C(=C\c1ccc(Cl)c([N+](=O)[O-])c1)c1ccc(S(=O)(=O)N2CCCCC2)s1	45µM*	?	?	-2%	45µM*	?
O=C1CC(NS(=O)(=O)c2cccnc2)CN1c1cccc(F)c1 (stereo not given)	/	-1%	-2%	26%	?	1%
O=c1cnnc(N/N=C/c2ccc3c(c2)OCO3)[nH]1	?	-15%	-27%	20%	45µM*	-6%[11.4 µM]
O=C(O)c1cc(NS(=O)(=O)c2cccc3ccccc23)ccc1O	-7%	-3%	-2%	0%	-25%[59 µM]	-19%
O=c1[nH][nH]c(=O)c2c(NS(=O)(=O)c3ccccc3)cccc12	9%	?	-2%	-18%	-6%[59 µM]	45µM*
O=C(CSC1=NCCS1)c1ccc(Cl)cc1	?	?	/	46%	-47%	-4%
CCc1cccc2c(-c3csc(=NC)n3C)c[nH]c12	-16%	?	-31%	2%	50µM*	-31%
O=C(Nc1ccccc1)Nc1ccc(Cl)c(S(=O)(=O)N2CCOCC2)c1	-4%	-3%	-4%	42%	-6%	-14%
Cc1ccc(C(=O)OCc2nnc(-c3ccccc3)o2)o1	-9%	?	-3%	-15%	-42%[0.0925 µM]	89µM*
Cn1c(/C(C#N)=C/c2cccc(O)c2)nc2ccccc21	14%	27µM*	-19%	?	-24%	22µM*
C/C(=C\c1ccccc1)C(=O)N1CCN(Cc2ccc3c(c2)OCO3)CC1	4%	4%	-23%	21%	-49%	0%
COC(=O)c1ccc(CNC(=O)C2CCC(=O)N(CCc3ccccn3)C2)cc1 (stereo not given)	/	-4%	/	/	/	/
O=C1OC(Nc2nccs2)c2ccccc21 (stereo not given)	13%	24µM*	-9%	11%	-4%	?
COc1ccc(C2CC23N=C(c2ccccc2)OC3=O)cc1 (stereo not given)	4%	17µM*	4%	92%	-5%[59 µM]	15%
O=C(CN1CCOCC1)Nc1ccc2c(c1)CCC2	27%	27µM*	-16%	12%	2%	-12%[11.4 µM]
COc1ccc(NC(=O)COC(=O)c2ccc([N+](=O)[O-])o2)cc1Cl	11%	-10%	-24%	7%	-46%	-25%
O=C(CCNc1ccc(Cc2ccncc2)cc1)c1ccc([N+](=O)[O-])cc1	-14%	?	?	?	-116%[59 µM]	22µM*
SMILES	Sfp PPTase inh	PLK1 PBD block	BAZ2B inh	HP1b binding inh	G9a block	JMJD2A Tudor
Cc1occc1C(=O)NNC(=O)Cc1ccccc1	14%	-9%	1%	19%	0.2µM*	-8%
COC(=O)CC1C(=O)NCCN1C(=O)c1ccccc1 (stereo not given)	14%	3%	10%	33%	8%[12.7 µM]	-2%
CCCNC(=O)C1CCC(Cn2c(=O)c3sccc3n(CC(=O)NCc3ccccc3)c2=O)CC1 (stereo not given)	/	/	-23%	64%	8%[59 µM]	5%
O=C(NCc1nc2ccccc2[nH]1)C1=C[C@@H](c2ccccc2)C[C@@H](OCCCCO)O1	-4%	-3%	2%	33%	22%[12.7 µM]	-23%
CC(=O)Oc1cc2c(C(=O)NCCCN3CCOCC3)c(C)oc2c2ccccc12	-6%	30µM*	-3%	2%	-10%[2.33 µM]	-19%[11.4 µM]
Cc1ccccc1N(C)S(=O)(=O)c1nnc(NC(=O)C(C)C)s1	/	/	?	-14%	?	?
CC(C)[C@@H]1N[C@]2(C(=O)Nc3ccccc32)[C@@H]2C(=O)N(c3cccc(C(F)(F)F)c3)C(=O)[C@@H]21	19%	-2%	11%	34%	50µM*	-7%
COc1c2c(cc3c1C(CC(O)Cc1ccccc1)N(C)CC3)OCO2 (stereo not given)	-3%	-10%	?	1%	?	-33%
CC(C)OC(=O)c1c(NC(=O)c2cc3nc(-c4ccccc4)cc(C(F)(F)F)n3n2)sc2c1CCCC2	/	/	-2%	-6%	13µM*	-20%
Cc1ccc(N2C(=O)CC(Sc3ccccc3C(=O)O)C2=O)cc1C (stereo not given)	50µM*	?	-32%	2%	1.6µM*	-9%[11.4 µM]
CCOC(=O)c1ccc(NC(=S)N(CCCN2CCCCCC2)Cc2ccco2)cc1	-23%	-2%	-39%	13%	?	?
CCNC(=O)c1c(NC(=O)c2nc(S(=O)(=O)CC)ncc2Cl)sc2c1CCCC2	/	/	-17%	32%	1%[59 µM]	-14%
Cc1ccc(CSc2nc3ccc(NC(=O)CC(C)C)cc3s2)cc1	/	/	-12%	30%	2%[59 µM]	-7%
Cc1ccc(NC(=O)CN2C(=O)N/C(=C/c3ccccc3OCc3cccc(C(=O)O)c3)C2=O)cc1	89µM*	?	18µM*	?	45µM*	28µM*
NC(=S)Cc1nc(-c2ccccc2)cs1	56µM*	-19%	?	?	?	-30%
O=[N+]([O-])CC(c1ccc(F)cc1)c1c[nH]c2ccccc12 (stereo not given)	14%	6%	-4%	16%	2%	-19%
Cc1cc(/C=N/Nc2ccc([N+](=O)[O-])cn2)c(C)n1-c1ccccc1	-23%	0%	?	7%	?	-32%
Cc1[nH]nc2c1C(c1ccsc1C)C(C#N)=C(N)O2 (stereo not given)	13%	-16%	1%	12%	79µM*	-24%

Assay outcomes from PubChem.
